# LGR2 antag: Drosophila LGR2 receptor signaling inhibition; HEK293 LGR2, CRE-luciferase, bursicon-stimulated, 4 h; inhibition, % at 9.99 µM; hit rate 0.35% among 380,000;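 active = drop in luminescence signal, shown as inhibition above about 50% in the replicate tests, limit read from the data, passing the limit was not always enough; inconclusive = probably only some replicates passing the limit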;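 note: agonist challenge used bursicon conditioned medium at about half maximal strength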
# PAX8 reporter: PAX8 transcriptional activity inhibition; RMG-I TPO-luciferase reporter, SteadyGlo, 24 h; inhibition, % at 12.6 µM; hit rate 1.2% among 360,000;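 active = mean replicate inhibition at least 60% with every replicate also reaching 60%; inconclusive = only one of the two criteria is met; inactive = mean below 60% and not all replicates reaching 60%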;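 note: luciferase light reporting Pax8 driven TPO promoter activity; plate controls were median of neutral control wells for no effect and mitoxantrone controls for full effect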
# EWS-Fli block: inhibitors of EWS/Fli oncoprotein transcriptional activity; A673 NR0B1-luciferase reporter, viability-normalised; inhibition, % at 12.6 µM; hit rate 0.67% among 350,000; AID 651661;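 active = mean inhibition of at least 50% after viability correction, with every replicate also passing that limit; inconclusive = mean reaches 50% but only one of two replicates passes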;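 note: firefly luciferase signal divided by Alamar Blue viability fluorescence both relative to DMSO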
# EBV LMP1 NFkB: Epstein-Barr LMP1 NF-kappaB reporter inhibition. LMP1-induced NF-kappaB luciferase reporter cells, luminescence. inhibition, % at 12.5 µM. hit rate 0.69% among 350,000; in the data active = inhibition above about 41%; inconclusive = no clear call, values can overlap the other calls;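 note: 0% = neutral control wells and 100% = reference inhibitor control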
# TROY signal inh: blocks TROY-dependent signaling in reporter cells; AID 1347056; Q293 LMP1-TROYcd NF-kB luciferase reporter, 4 h; hit rate 0.98% among 360,000; inhibition, % at 10 µM;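 active = compounds whose plate-normalised and pattern-corrected inhibition of the luciferase reporter signal at the single screening dose is 50% or more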
# TWEAK Fn14 block: inhibitors of TWEAK-Fn14 interaction signaling. TWEAK-stimulated Fn14 reporter cells, luciferase luminescence, 8 h. inhibition, % at 10 µM. hit rate 2% among 360,000. AID 1159606; in the data active = inhibition above about 50%
# * hit, by the source's call; ? = inconclusive; · = no result given. Only some compounds are listed: those with a hit (about 3.1% of all), similar ones and a draw of the others.
SMILES,LGR2 antag,PAX8 reporter,EWS-Fli block,EBV LMP1 NFkB,TROY signal inh,TWEAK Fn14 block
C[C@@H]1CN([C@@H](C)CO)C(=O)c2cc(NC(=O)Nc3ccccc3)ccc2O[C@@H](C)CCCCO[C@@H]1CN(C)CC1CCCCC1,-1,35,10,·,·,·
Cc1cc(C(=O)COC(=O)C2=COCCO2)c(C)n1-c1ccccc1,91*,75*,16,72*,87*,103*
C[C@@H]1CN([C@@H](C)CO)C(=O)Cc2cc(NC(=O)CCC(F)(F)F)ccc2O[C@@H]1CN(C)C(=O)Nc1ccc(F)cc1,8,-2,-1,·,·,·
CN1C(=O)c2cc(NC(=O)c3cnccn3)ccc2OC[C@H]2O[C@H](CC(=O)NCC3CC3)CC[C@H]21,-8,5,-5,·,·,·
CCS(=O)(=O)N1[C@@H](CO)[C@@H](c2ccccc2)C12CN(C(=O)C1CCCCC1)C2,15,7,3,·,·,·
CCc1ccc(/C=C2\SC(=S)N(CCCC(=O)N(CCO)c3ccccc3)C2=O)cc1,6,94*,54*,10,35,36
Cc1cccc(NC(=O)c2cc3ccccc3oc2=O)c1,-1,-135,-25,-12,24,53*
CC(C)N(C(=O)[C@H]1C[C@H](CC(=O)NCC23CC4CC(CC(C4)C2)C3)C(=O)N2CCc3c([nH]c4ccc(Cl)cc34)[C@]12C)C(C)C,13,67*,3,-5,40,54*
COCCN1Cc2cccc(C(=O)Nc3ccc4c(c3)OCCO4)c2C1=O,1,-41,7,14,56*,74*
CC(=O)NCCNC(=O)c1cccc(NS(=O)(=O)c2ccc3c(c2)OCCO3)c1,-8,3,1,3,-22,5
CN(C)CC(=O)N[C@H]1CC[C@@H](CC(=O)NCc2ccc(Cl)cc2)O[C@H]1CO,-3,-31,-5,·,·,·
COc1ccc(NC(=S)NCc2ccc3c(c2)OCO3)cc1,14,-13,65*,-2,27,5
C[C@@H]1CCCCO[C@@H](CN(C)Cc2ccc(Cl)c(Cl)c2)[C@@H](C)CN([C@H](C)CO)C(=O)c2cc(NC(=O)Nc3ccccc3)ccc2O1,24,14,-3,·,4,-9
C[C@H](CO)N1C[C@H](C)[C@H](CN(C)S(=O)(=O)c2ccc(F)cc2)OCc2ccccc2-c2c(n(C)c3ccccc23)C1=O,26,·,-1,·,·,·
CCOC(=O)CCC(=O)Nc1ccc(S(=O)(=O)N2CCc3ccccc32)cc1,-7,33,-10,-2,1,-2
CCOc1ccc(N/C(N)=N/c2nc(CSc3nnc(C)s3)cc(=O)[nH]2)cc1,-15,-2,67*,4,31,-13
Cc1csc(NC(=O)Cc2coc3cc(C)c(C(C)C)cc23)n1,·,·,·,6,55*,-31
O=C(C[C@@H]1CC[C@@H](NC(=O)Nc2ccccc2F)[C@@H](CO)O1)NCc1ccc(F)cc1,13,·,-1,·,·,·
COc1ccc(OCC(=O)Nc2nccs2)cc1,66*,-6,27,?,46,81*
CC=Cc1ccc2n(c1=O)C[C@H]1[C@H](CO)[C@@H](C(=O)NCCC)[C@@H]2N1Cc1cccnc1 (mixture of isomers),-5,-3,-8,·,·,·
c1csc(C2=Nn3c(nnc3-c3ccncc3)SC2)c1,·,·,·,-1,47,69*
C[C@H](CO)N1C[C@H](C)[C@@H](CN(C)CC2CC2)Oc2cc(C#C[C@@H](C)O)ccc2S1(=O)=O,11,·,-8,·,·,·
O=C(N/N=C/c1ccncc1)c1ccccn1,-12,-68,-33,·,-15,-13
O=C(Nc1ccc(-n2ccc(C(F)(F)F)n2)cc1)Nc1cccc(Cl)c1,-31,-16,-53,1,34,72*
COc1ccccc1C#Cc1ccc([C@@H]2[C@@H](C#N)N(C(=O)C3CCC3)[C@H]2CO)cc1,7,10,-14,·,·,·
Cc1ccc(N(CC(=O)Nc2ccc3c(c2)OCCO3)S(=O)(=O)c2c(C)n[nH]c2C)cc1,·,15,·,2,-2,26
Cc1ccc(-c2nc3ccccc3[nH]2)cc1NC(=S)NC(=O)c1ccccc1Br,·,·,·,16,36,67*
COc1ccc(C(=O)/C=C/C(=O)N(Cc2ccccc2)C(C(=O)NC2CCCCC2)c2ccncc2)c(O)c1 (stereo not drawn),-15,37,2,-1,5,10
CN1CCc2c(sc3nc(SCC(N)=O)n(-c4ccccc4)c(=O)c23)C1,·,·,·,-4,·,57*

# High-throughput results: PubChem, several laboratories
